# Test results: PubChem BioAssay (NCI)
# The panel holds about 83,000 compounds, 20% with a hit somewhere; the sample as a whole holds those more often.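 Values shown are percent growth following 48 h exposure of cells in 96-well plates to a single concentration of compound; below 10 was considered active.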 Unmarked numbers belong to inactive results. Activity calls are given as the source filed them.
# Tests used:
# Experiment in all cases: NCI-60 one-dose screen, 48 h (100 = growth as untreated, 0 = no growth, -100 = all killed)
# Conditions in all cases: 10 µM unless noted
# NCI-H23 lung = tested on: NCI-H23 lung
# NCI-H226 lung = tested on: NCI-H226 lung
# NCI-H322M lung = tested on: NCI-H322M lung
# HOP-62 NSCLC = tested on: HOP-62 NSCLC
# NCI-H460 lung = tested on: NCI-H460 lung
# HOP-92 NSCLC = tested on: HOP-92 NSCLC
# NCI-H522 lung = tested on: NCI-H522 lung
# A549/ATCC NSCLC = tested on: A549/ATCC NSCLC
# 786-0 renal = tested on: 786-0 renal
# COLO 205 colon = tested on: COLO 205 colon
# DU-145 prostate = tested on: DU-145 prostate
# K-562 leukemia = tested on: K-562 leukemia
# MALME-3M melanoma = tested on: MALME-3M melanoma
# MDA-MB-231 breast = tested on: MDA-MB-231 breast
# RXF 393 renal = tested on: RXF 393 renal
# SF-268 CNS = tested on: SF-268 CNS
# SF-295 CNS = tested on: SF-295 CNS
# SF-539 CNS = tested on: SF-539 CNS
# UACC-257 melanoma = tested on: UACC-257 melanoma
# M14 melanoma = tested on: M14 melanoma
Structure (SMILES),growth (NCI-H23 lung) [%],growth (NCI-H226 lung) [%],growth (NCI-H322M lung),growth (HOP-62 NSCLC) [%],growth (NCI-H460 lung),growth (HOP-92 NSCLC) [%],growth (NCI-H522 lung),growth (A549/ATCC NSCLC) [%],growth (786-0 renal) [%],growth (COLO 205 colon),growth (DU-145 prostate),growth (K-562 leukemia),growth (MALME-3M melanoma),growth (MDA-MB-231 breast) [%],growth (RXF 393 renal),growth (SF-268 CNS) [%],growth (SF-295 CNS),growth (SF-539 CNS),growth (UACC-257 melanoma),growth (M14 melanoma) [%]
COc1ccc(-c2cc(-c3ccc(Cl)cc3)nc(NCCCCNc3ccnc4cc(Cl)ccc34)n2)cc1,86.4,75,94.4%,78.1,89.7%,46.2,80%,91.8,73.5,30.4%,98.8%,0.414% (active),-18% (active),73.4,26.5%,86.5,83.8%,64.8%,3.17% (active),34.6
Nc1cccc2c1C(=O)c1cccc(NC(=O)c3ccccc3)c1C2=O,29.9,52.2,-7.76% (active),38.7,7.2% (active),53.2,-28.5% (active),28.6,37.5,-11.5% (active),6.99% (active),13.3%,-17% (active),38.4,-10.7% (active),51.5,-30.3% (active),-2.57% (active),56.2%,14.2
O=C1COCCN1c1ccc(Nc2nc(Cl)nc(N3CCOCC3)n2)cc1,96.5,87.5,93.3%,97.9,108%,85.8,68.2%,95.8,104,102%,102%,100%,96.3%,103,92.4%,99.4,94.4%,96.5%,98.2%,98.2
Nc1nnc(CSc2nnc3n(Cc4ccccc4)c(=O)c4c5c(sc4n23)CCCC5)s1,88.5,90.6,111%,99.2,15.4%,70.6,66.8%,95.1,93.3,77.4%,110%,64.1%,116%,76.5,93.2%,41.2,276%,105%,98.5%,104
CCN(CC)c1ccc2cc(C(Nc3ccc(Br)c(C(F)(F)F)c3)c3nnnn3C(C)(C)C)c(=O)oc2c1 (stereo not given),100,86.1,99.6%,94,91.9%,87.5,77.9%,86.3,99.8,101%,103%,88.2%,88%,86.9,82.9%,85.3,103%,101%,93.3%,103
COc1cc(OC)cc(C(=O)Nc2cc(-c3cccnc3)nc(NCCCN3CCOCC3)n2)c1,91.7,85.7,90.9%,87.8,95.3%,67.7,92%,92.6,84,94.3%,104%,74.1%,110%,79.6,93.9%,94.1,101%,91.1%,88.6%,104
COc1ccc2c(c1)C(C)Cc1c(ncnc1-n1cnc3ccccc31)N2C (stereo not given),32.3,41.5,54.9%,24.1,11.8%,45.1,-18.9% (active),21.4,29,-28.7% (active),23.7%,14.2%,92.3%,12.9,12.8%,37.4,13.6%,4.91% (active),67.2%,18.3
Cn1cc(-c2nnc(-c3cn(C)c4ncccc34)s2)c2ccccc21,84.6,96,92.7%,65.8,75.1%,30.2,32.1%,57.6,78.4,64.1%,73.6%,27.8%,29.1%,40.2,78.4%,72.1,47.7%,45.8%,96.1%,92.8
